Bioassay records as filed in PubChem.
FMDV inh – antivirals against foot and mouth disease virus | FMDV antiviral cell-based qHTS | Potency, µM (top dose mostly 57.9 µM), usual class: inhibitors | 410,000 compounds, 1.2% hits | AID 1159524; calls by dose curve; tested in HEK293T cells; note: read-out not given here; nearly all actives have a fitted effect of over 45% in size
RE007 growth inh – less growth of the S. pombe RE007 Vpr strain; S. pombe RE007 Vpr strain, BacTiter-Glo ATP luminescence, 24 h; Potency, µM (highest dose often 92.2 µM), hits mostly inhibitors; 360,000 compounds, 0.21% hits; active = well fitted falling curve with a large enough effect; inconclusive = small, poorly fitted or top-dose-only effect; inactive = no such curve, though single readings can be large or run the other way; note: nearly all actives have a fitted effect of over 50% in size
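Fission yeast RE007 carrying one integrated HIV-1 vpr copy, seeded at OD 0.01 in PMG+AL medium with 23 nL pinned compound. Grown 24 h at 30 degrees; viability read by BacTiter-Glo luminescence after 5 min.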
Sm TGR block – S. mansoni TGR enzyme inhibition | Q962Y6 | purified TGR, DTNB reduction, TNB absorbance 405 nm | Potency, µM (titrated, usually from 114 µM), hits mostly inhibitors | 360,000 compounds, 3% hits | AID 485364; note: nearly all actives have a fitted effect of over 60% in size
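First, TGR (20 nM dispensed) and NADPH were mixed with compound. Second, a 15 min room-temperature incubation followed. Third, further NADPH and then DTNB were added to start the reaction. Finally, TNB absorbance was monitored kinetically.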
MARV entry inh – Marburg virus entry inhibition. Marburg virus pseudotyped entry inhibition, cell reporter. Potency, µM (titrated, usually from 37.8 µM), usual class: inhibitors. 300,000 compounds, 1.8% hits. AID 540276; calls by dose curve; tested in HEK293 cells
Lassa entry inh – blocks Lassa virus binding to or entry into cells; Lassa virus pseudotype entry inhibition, cell reporter; Potency, µM (highest dose often 37.9 µM), most hits filed as inhibitors; 300,000 compounds, 1.2% hits; AID 540256; calls by dose curve; tested in HEK293 cells; note: nearly all actives have a fitted effect of over 50% in size
HCV inh – HCV inhibition | Huh7.5.1 HCVcc-Cre infection, luciferase reporter, 44 h | AID 651820 | Potency, µM (doses to about 41.8 µM), usual class: inhibitors | 340,000 compounds, 3.4% hits
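HCVcc-Cre virus at an moi near 0.5 was added right after compound to cells cultured 4 h from seeding (1,000 cells/well). Luciferase activity was determined 44 h later, 15 min after substrate addition at RT.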
Of the large screens only hits and unclear results are named; the others gave an inactive call; ! = not confirmed by another sample. Sampled rows, rich in hits. Any-hit rate of the full collection: about 7.2%. Unless noted, calls come from the whole dose curve; as a rule, active = well fitted curve in the direction sought with a large enough effect; inconclusive = small, poorly fitted or top-dose-only effect, or another doubt; inactive = no such curve, though single readings can be large; an effect the other way counts as inactive or inconclusive.

O=C1NC(=S)N/C1=C/c1cccc([N+](=O)[O-])c1	none
COc1ccc(CCN(C)C(=O)c2cc(S(=O)(=O)NCc3ccccc3)ccc2C)cc1OC	MARV entry inh inconclusive, HCV inh 8.9µM
CCN(C[C@H]1N[C@@](Cc2ccccc2)(C(=O)OC)[C@H]2C(=O)N(C)C(=O)[C@@H]12)S(=O)(=O)c1ccccc1	none (no result: Sm TGR block, MARV entry inh, Lassa entry inh)
Cc1ccc(-c2cc(C(=O)N(Cc3ccc(C(C)(C)C)cc3)Cc3ccco3)no2)cc1	none (no result: RE007 growth inh, HCV inh)
CC1=NN(c2ccccc2)C(=O)/C1=C/c1c(O)[nH]c(=S)[nH]c1=O	FMDV inh inconclusive, Sm TGR block 8.9µM
COc1ccc(/C=C2/SC(=S)N(Cc3ccccc3)C2=O)cc1O	HCV inh inconclusive (no result: MARV entry inh, Lassa entry inh)
CN1CCN(C2Cc3ccccc3Sc3ccc(Cl)cc32)CC1 (configuration not stated)	FMDV inh inconclusive, MARV entry inh 15.8µM, Lassa entry inh 10.3µM, HCV inh inconclusive
Cc1cc(C)n(-c2ccc(C(=O)OC(C)C(=O)Nc3ccc(C(N)=O)cc3)cc2)n1 (configuration not stated)	FMDV inh 35µM, HCV inh inconclusive
O=C(COC(=O)c1c2c(nc3ccccc13)/C(=C\c1ccco1)CC2)NC1CCCC1	MARV entry inh inconclusive, HCV inh inconclusive (no result: Sm TGR block)
O=C(N/N=C\C=C\c1ccco1)c1cncc(Br)c1	Sm TGR block 18µM
C=CCSc1nnc(NC(=O)c2nc(SCC)ncc2Cl)s1	none
Cc1ccc(NC(=O)C(=O)NCC(c2ccc3c(c2)OCO3)N2CCOCC2)c(C)c1 (configuration not stated)	none (no result: RE007 growth inh, MARV entry inh, HCV inh)
CCCCN1C(=O)C(NC(=O)c2ccc(C(C)(C)C)cc2)(C(F)(F)F)C(C(=O)OC)=C1C (configuration not stated)	MARV entry inh inconclusive (no result: RE007 growth inh, HCV inh)
O=C(Nc1cccc(F)c1)N1CCCC2(CCN(C(=O)c3csnn3)CC2)C1	none (no result: RE007 growth inh, Sm TGR block, MARV entry inh, Lassa entry inh, HCV inh)
CCCCC(=O)N1c2ccccc2C(C)(c2ccccc2)CC1(C)C (configuration not stated)	Lassa entry inh inconclusive (no result: RE007 growth inh, HCV inh)
O=C1NC(=O)N(c2ccccc2F)C(=O)/C1=C/c1cn(CC(=O)N2CCOCC2)c2ccccc12	FMDV inh 22µM, Lassa entry inh inconclusive
Cc1nc2c(cnn2-c2ccccc2Cl)c(=O)n1-c1ccc(N2CCC(C)CC2)cc1	MARV entry inh inconclusive, Lassa entry inh inconclusive, HCV inh 13µM
CC(C)(CO)NC(=O)c1cnn(-c2nccc(-c3ccc4c(c3)OCO4)n2)c1C1CC1	none (no result: RE007 growth inh, Sm TGR block, MARV entry inh, Lassa entry inh, HCV inh)
O=C(CCNc1ccc(Cl)cc1)c1cccs1	RE007 growth inh inconclusive, Sm TGR block 15.8µM, MARV entry inh inconclusive
CCn1c(-c2ccccc2Cl)nn(CC(=O)Nc2cc(Cl)ccc2Cl)c1=S	FMDV inh inconclusive, MARV entry inh inconclusive, Lassa entry inh inconclusive, HCV inh 12.6µM
CCCCN(Cc1ccccc1)S(=O)(=O)c1cc(Br)cc2c1N(C(C)=O)C(C)C2 (configuration not stated)	MARV entry inh inconclusive, Lassa entry inh inconclusive, HCV inh 5.01µM
COc1cccc(C2CC(=O)N(c3ccc(F)cc3)C3=C2C(=O)OC3)c1OC (configuration not stated)	none (no result: RE007 growth inh, HCV inh)
O=C(c1ccc(N2CCCCC2)c([N+](=O)[O-])c1)N1CCN(S(=O)(=O)c2ccccc2)CC1	Lassa entry inh inconclusive, HCV inh inconclusive
COc1ccc(CN(C)Cc2c(O)ccc3cc(Br)ccc23)cc1OC	Sm TGR block 8.9µM, MARV entry inh inconclusive
COc1ccccc1N1CCN(c2csc3ccc(Cl)cc3c2=O)CC1	none (no result: RE007 growth inh, MARV entry inh, HCV inh)
CN1CCN(C2Cc3ccccc3Sc3cc(C(F)(F)F)ccc32)CC1 (configuration not stated)	MARV entry inh inconclusive, Lassa entry inh inconclusive, HCV inh 11.2µM (no result: Sm TGR block)
Cc1nc(C)c(CCNS(=O)(=O)c2ccc(F)cc2)s1	none (no result: RE007 growth inh, MARV entry inh, HCV inh)
O=S(NCc1ccccc1)C12CC3CC(CC(C3)C1)C2 (configuration not stated)	none (no result: FMDV inh)
COc1ccccc1N1CCN(C(=O)C2CCC(Cn3c(=S)[nH]c4ccccc4c3=O)CC2)CC1 (configuration not stated)	FMDV inh inconclusive, MARV entry inh inconclusive, HCV inh inconclusive
Cc1ccc(-n2c(C)nc3c(cnn3-c3ccccc3Cl)c2=O)cc1C	none
CCn1nc(-c2ccccc2)c(-c2ccccc2)c(C(=O)Nc2ccc(NC(C)=O)cc2)c1=O	MARV entry inh inconclusive (no result: RE007 growth inh, HCV inh)
O=C(CCC(=O)N1CCOc2ccccc21)NCc1cccs1	none (no result: RE007 growth inh, HCV inh)
COc1ccccc1CN1CCCC(n2cc(C(=O)N3CCCCC3)nn2)C1 (configuration not stated)	none (no result: RE007 growth inh, Sm TGR block, MARV entry inh, Lassa entry inh, HCV inh)
Cc1ccc(C(=O)NCCc2nnc3n2CCN(Cc2cc(C)cc(C)c2)CC3)cc1	none (no result: RE007 growth inh, Sm TGR block, MARV entry inh, Lassa entry inh, HCV inh)
COc1ccc(-c2cc(C(=O)O)c(C)o2)cc1OC	FMDV inh 12.6µM, MARV entry inh inconclusive, Lassa entry inh inconclusive
